Screening results deposited in PubChem BioAssay by several laboratories.
A selection: hits, their analogues and other compounds. The true share with any hit is near 4%.
Gli-Sufu antag = blocks Gli-Sufu signaling in a luciferase reporter; Sufu-KO-LIGHT fibroblasts, Gli luciferase reporter luminescence; 340,000 tested, 0.74% active; AID 588413; inhibition, % at 5 µM;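 active means inhibition above about 55%, limit read from the data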;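 further: 0% = DMSO-treated cells and 100% = wells with medium but no cells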
PAX8 reporter = lowers PAX8-driven luciferase in RMG-I cells; inhibition, % at 12.6 µM; 360,000 tested, 1.2% active; RMG-I TPO-luciferase reporter, SteadyGlo, 24 h;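 active means mean replicate inhibition at least 60% with every replicate also reaching 60%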;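 further: luciferase light reporting Pax8 driven TPO promoter activity; plate controls were median of neutral control wells for no effect and mitoxantrone controls for full effect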
Shn3 inh set2 = inhibitors of Schnurri-3 3'UTR reporter in osteoblasts; Clone20 osteoblast Shn3 3'UTR firefly luciferase, 24 h; inhibition, % at 12.5 µM; 360,000 tested, 0.52% active;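 active means mean inhibition of at least 75% with every replicate also reaching 75%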;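 further: 0% = median of neutral control wells and 100% = pilot-screen positive control compound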
CSC inhib = blocks cancer stem cells; cancer stem cell-like cells viability, luminescence; inhibition, % at 7.5 µM; 300,000 tested, 1.1% active; AID 2717; in the data active means inhibition above about 75%; tested in HMLE shEcad cells
Beta cell apopt = beta cell apoptosis inhibition; INS-1E cytokine-induced death, ATP luminescence, 48 h; percent of positive-control rescue, neutral wells zero; protection from apoptosis, % (concentration not given with the values); 300,000 tested, 0.8% active; AID 435005;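 active means Every replicate reaches about 75%, or at least half do and their mean reaches it too, limit read from the data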;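 further: 0% = cytokine-treated negative control wells and 100% = positive control rescue; higher means more ATP so stronger rescue from cytokine killing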
Mdm2-MdmX inh = inhibitors of human Mdm2/MdmX interaction; O15151+Q00987; SaOS-2 split-luciferase Mdm2/MdmX complementation, luminescence; inhibition, % at 8 µM; 330,000 tested, 3% active; AID 485346;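 active means inhibition of at least 50% at 8 µM in the primary screen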
Target sequence (O15151 whole entry, looked up): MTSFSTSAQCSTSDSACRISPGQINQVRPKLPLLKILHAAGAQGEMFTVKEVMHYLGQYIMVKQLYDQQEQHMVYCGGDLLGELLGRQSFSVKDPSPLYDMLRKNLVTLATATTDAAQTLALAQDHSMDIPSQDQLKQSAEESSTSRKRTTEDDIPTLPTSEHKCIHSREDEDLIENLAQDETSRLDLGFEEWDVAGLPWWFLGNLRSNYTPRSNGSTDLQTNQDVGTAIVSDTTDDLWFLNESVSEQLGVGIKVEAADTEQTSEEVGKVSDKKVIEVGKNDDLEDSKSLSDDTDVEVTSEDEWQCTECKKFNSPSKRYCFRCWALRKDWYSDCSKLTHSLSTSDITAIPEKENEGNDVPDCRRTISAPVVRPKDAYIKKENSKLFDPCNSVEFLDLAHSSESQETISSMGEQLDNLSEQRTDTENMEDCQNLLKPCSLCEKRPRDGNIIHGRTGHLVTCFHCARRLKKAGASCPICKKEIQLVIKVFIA
Target sequence (Q00987 whole entry, looked up): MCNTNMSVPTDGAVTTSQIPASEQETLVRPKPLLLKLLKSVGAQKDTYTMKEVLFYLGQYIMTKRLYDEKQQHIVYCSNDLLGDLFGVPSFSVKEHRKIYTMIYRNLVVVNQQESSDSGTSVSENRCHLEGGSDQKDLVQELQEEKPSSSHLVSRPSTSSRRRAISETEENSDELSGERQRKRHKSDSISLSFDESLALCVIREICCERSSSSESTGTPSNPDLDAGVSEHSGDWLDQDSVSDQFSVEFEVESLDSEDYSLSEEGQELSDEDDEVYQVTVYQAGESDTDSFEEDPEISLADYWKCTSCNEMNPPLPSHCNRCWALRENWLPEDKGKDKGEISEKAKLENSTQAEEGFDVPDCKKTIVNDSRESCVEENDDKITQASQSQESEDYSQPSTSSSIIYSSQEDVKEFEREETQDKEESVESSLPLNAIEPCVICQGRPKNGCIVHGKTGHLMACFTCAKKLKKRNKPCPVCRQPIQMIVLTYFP
The depositor's hits bear a star; . = not tested or not shown.

SMILES | Gli-Sufu antag | PAX8 reporter | Shn3 inh set2 | CSC inhib | Beta cell apopt | Mdm2-MdmX inh
CCNC(=O)C[C@@H]1C=C[C@@H](NC(=O)C2CC2)[C@H](CO)O1 | . | -9.4 | . | . | . | .
COC(=O)c1c(C)oc2ccc(N(C(=O)c3ccncc3)S(=O)(=O)c3ccc4ccccc4c3)cc12 | 9.1 | . | 33.7 | 7.9 | 105.5* | 41.9
COc1ccc(N(CC(O)CN2CCCCC2)S(=O)(=O)c2ccc(C)cc2)cc1 (stereo not drawn) | 4.0 | . | 2.1 | -23.5 | -3.3 | 3.6
C[C@@H]1CN([C@@H](C)CO)C(=O)Cc2cc(NS(C)(=O)=O)ccc2O[C@@H]1CN(C)Cc1ccc(C(=O)O)cc1 | . | -19.3 | . | . | . | .
COc1cc(/C=N/NC(=O)c2ccccc2)ccc1O | -16.3 | 6.3 | -10.4 | 13.0 | -0.2 | 1.6
COc1ccc(CN(C(=O)CSc2nnc(-c3ccc(F)cc3)o2)c2ccc(F)cc2)cc1 | -12.6 | . | 88.2* | 10.8 | -3.1 | 9.0
COc1ccccc1NC(=O)N1CCCCN2[C@H](C1)[C@@H](c1ccc(-c3cccc(C#N)c3)cc1)[C@@H]2CO | . | 83.4* | . | . | . | .
O=C(NCC[C@H]1CC[C@H](NC(=O)c2cnccn2)[C@H](CO)O1)Nc1ccc(Cl)cc1 | . | -48.4 | . | . | . | .
Cc1ccc(S(=O)(=O)N(C)C[C@H]2Oc3ccc(NS(=O)(=O)c4c(C)noc4C)cc3CC(=O)N([C@H](C)CO)C[C@H]2C)cc1 | . | -2.1 | . | . | . | .
CC(C)(C)c1ccc(O)c(O)c1 | 4.9 | . | 6.3 | 86.3* | -6.6 | 36.8
CC(CNC(=O)c1ccc(OC2CCN(Cc3ccccn3)CC2)cc1)Oc1cccnc1 (stereo not drawn) | 12.0 | 4.2 | 13.9 | -8.0 | 99.9* | 5.5
O=C(NCC[C@@H]1CC[C@@H](NS(=O)(=O)c2cccc(F)c2)[C@@H](CO)O1)C1CCCCC1 | . | 9.7 | . | . | . | .
C[C@@H]1CCCCO[C@H](CN(C)Cc2ccc(Cl)c(Cl)c2)[C@@H](C)CN([C@@H](C)CO)C(=O)c2cc(NC(=O)c3ccccc3)ccc2O1 | . | 82.2* | . | . | . | .
Cc1cccc(C(C#N)c2nc3ccccc3nc2C(F)(F)F)c1 (stereo not drawn) | -7.1 | . | 7.8 | -5.9 | 5.4 | 3.7
C[C@@H]1CCCCO[C@@H](CN(C)S(=O)(=O)c2ccc(Cl)cc2)[C@H](C)CN([C@H](C)CO)C(=O)c2cc(NS(=O)(=O)c3ccc(Cl)cc3)ccc2O1 | . | 90.1* | . | . | . | .
Cc1cccc(C(=O)Oc2ccc(/C=N/NC(=O)c3ccccc3O)cc2)c1 | -24.8 | 104.0* | -28.2 | -3.5 | -5.3 | -9.3
CCN1C(=O)CC2CCCC1C2 (stereo not drawn) | -0.7 | 7.1 | 95.4* | . | . | .
N=c1n(CCN2CCCC2)c2ccccc2n1CC(O)c1ccco1 (stereo not drawn) | 7.8 | . | -0.6 | -3.4 | -9.8 | -7.0
Cc1ccc(C)c(NC(=O)CSc2nc3nc(-c4cccs4)cc(C(F)(F)F)c3c(=O)[nH]2)c1 | 8.1 | 3.6 | -4.9 | 95.8* | 11.4 | 45.1
CN(C)c1ccc(-c2cc([C@H]3[C@@H]4C=CCC[C@@]4(C)C(=O)N3Cc3ccccc3)ccc2F)cc1 | 11.8 | -2.0 | 17.8 | 103.7* | -0.6 | 31.1
COc1ccc(-c2c(-c3ccc(O)cc3O)n[nH]c2C(F)(F)F)cc1 | 4.3 | -6.3 | 17.3 | 31.0 | -2.7 | 39.8
Cc1cc(C)c(C)c(S(=O)(=O)N2CCN(c3ccc(O)cc3)CC2)c1C | 18.6 | 17.7 | 7.8 | 84.6* | -8.3 | 17.1
O=[N+]([O-])c1ccc(N/N=C/c2c[nH]c3ccccc23)c(S(=O)(=O)Nc2ccc(Cl)cc2)c1 | 1.3 | -8.6 | 0.6 | 101.4* | 12.4 | 17.8
CCCNC(=O)N1CCC2(CC1)CN(S(C)(=O)=O)[C@H](CO)c1c2c2ccc(OC)cc2n1C | . | 8.3 | . | . | . | .
CCOc1ccc(C(=O)C(CN2CCOCC2)c2ccccc2)cc1 (stereo not drawn) | 11.8 | 96.8* | -2.5 | 57.6 | -3.9 | .
SMILES | Gli-Sufu antag | PAX8 reporter | Shn3 inh set2 | CSC inhib | Beta cell apopt | Mdm2-MdmX inh
CC(=O)Nc1ccc(CNc2nc(NC(C)C)nc3cc(-c4ccccc4)sc23)cc1 | . | 73.1* | 22.8 | . | . | .
CCOC(=O)c1cnc2ccc(OCC)cc2c1N1CCN(c2ccccc2)CC1 | 10.3 | 16.0 | 2.7 | 51.9 | 104.8* | 7.9
COc1ccc(/C=C2\SC(=S)N(NC(=O)c3ccncc3)C2=O)cc1OC | . | . | . | -5.5 | 3.6 | 17.7
COc1ccc(NC(=O)N(C)C[C@@H]2OCCCC[C@@H](C)Oc3ccc(NS(=O)(=O)c4c(C)noc4C)cc3C(=O)N([C@H](C)CO)C[C@H]2C)cc1 | . | 6.7 | . | . | . | .
COCC(=O)N1C[C@@H](C)[C@@H](OC)CN(C)C(=O)c2cc(NC(=O)c3ccc(OC)cc3)ccc2OC[C@@H]1C | . | 5.5 | . | . | . | .
Cc1ccc2c(CC(=O)OCC(=O)Nc3ccc(Cl)cn3)coc2c1 | -2.0 | 119.0* | -15.6 | 2.2 | -5.1 | 27.2
Cc1ccc(S(=O)(=O)Nc2ccc3c(c2)C(=O)N([C@H](C)CO)C[C@@H](C)[C@H](CN(C)Cc2ccc(Cl)c(Cl)c2)OCCCC[C@H](C)O3)cc1 | . | 96.0* | . | . | . | .
CN(C)C(=O)c1ccc(-c2ccc3c(c2)[C@@H]2[C@@H](CCN2Cc2cncnc2)[C@@H](CO)N3)cc1 | . | 10.8 | . | . | . | .
CN1/C(=C\C(=O)C[n+]2cccc(Br)c2)C(C)(C)c2ccccc21 | -0.9 | 40.6 | 13.6 | 19.3 | 100.2* | 16.4
COCCNC(=O)C[C@@H]1C[C@@H]2c3cc(NC(=O)CN(C)C)ccc3O[C@@H]2[C@@H](CO)O1 | . | 5.5 | . | . | . | .
C[C@@H]1CCCCO[C@@H](CN(C)Cc2ccc3c(c2)OCO3)[C@@H](C)CN([C@H](C)CO)C(=O)c2cc(NS(=O)(=O)c3ccc(Cl)cc3)ccc2O1 | . | -17.2 | . | . | . | .
C[C@@H]1CCCCO[C@H](CN(C)Cc2ccc(Cl)c(Cl)c2)[C@@H](C)CN([C@@H](C)CO)C(=O)c2cc(NC(=O)Nc3ccc(C(F)(F)F)cc3)ccc2O1 | . | 94.7* | . | . | . | .
O=C(C[C@@H]1C[C@@H]2c3cc(NC(=O)CC4CC4)ccc3O[C@@H]2[C@H](CO)O1)NCc1ccc(Cl)cc1 | . | 9.5 | . | . | . | .
O=C(C[C@H]1CC[C@H]2[C@@H](COC[C@@H](O)CN2S(=O)(=O)c2cccc(Cl)c2)O1)Nc1ccc(-c2ccccc2)cc1 | . | 87.0* | . | . | . | .
COc1ccc(NC(=O)Cn2nnc(C(=O)NCc3ccccc3)c2N)cc1Cl | 6.4 | . | 21.2 | -4.0 | 4.6 | 26.3
CCN(CC)c1ccc(/C=N/N(c2ccccc2)c2ccccc2)c(O)c1 | 2.7 | 0.4 | 80.5 | 53.1 | 95.1* | -5.6
C[C@H]1CCCCO[C@H](CN(C)Cc2ccc(C(F)(F)F)cc2)[C@@H](C)CN([C@@H](C)CO)C(=O)c2cc(NC(=O)Cc3ccccc3)ccc2O1 | . | 76.2* | . | . | . | .
CNC[C@H]1OCCCC[C@@H](C)Oc2ccc(NS(=O)(=O)c3ccccc3)cc2C(=O)N([C@@H](C)CO)C[C@H]1C | . | -4.4 | . | . | . | .
COCC(=O)N1CC(=O)N2[C@H](CO)[C@@H](c3ccc(Br)cc3)[C@@H]2C1 | . | -11.3 | . | . | . | .
COCCOC(=O)c1[nH]c2c(c1C)C(=O)CC(c1cc(OC)c(OC)c(OC)c1)C2 (stereo not drawn) | 34.5 | 7.9 | 78.6 | -1.1 | 4.6 | 31.8
COc1ccc(OC)c(NC(=O)c2nnn(Cc3ccccc3C)c2N)c1 | 15.3 | 11.2 | 12.0 | 105.7* | -6.5 | 12.5
